Results from PubChem BioAssay (NCI).
Compounds without any hit were thinned out: in the full panel of roughly 79,000, 15% have a hit. Unmarked numbers belong to inactive results. Calls of active or inactive are those of the source. Cut-off read from the data, not from the text of the source: active = growth inhibition above about 70%; inactive = the rest.

Columns and labels:
[1] = NCI Yeast Anticancer Drug Screen. Data for the rad50 strain (AID 155);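 note: 0% = growth of vehicle-only cultures of the same strain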; conditions: S. cerevisiae rad50 strain growth inhibition, active compounds read high
Method in brief: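 Growth of the mutant yeast was measured after compound exposure and referenced to vehicle-treated cultures.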

[2] = NCI Yeast Anticancer Drug Screen. Data for the mec2-1 strain (AID 157); conditions: S. cerevisiae mec2-1 strain, active compounds read high
Method in brief: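 Test agents were screened against the mec2-1 yeast strain, with defined DNA repair or cell cycle alteration. Growth was scored as inhibition against vehicle-only controls.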

[3] = NCI Yeast Anticancer Drug Screen. Data for the sgs1 mgt1 strain (AID 161);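 note: 0% = growth of cultures given vehicle only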; conditions: S. cerevisiae sgs1 mgt1 strain, active compounds read high
Method in brief: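 Inhibition of yeast growth, normalised to vehicle-treated controls, is reported for a strain bearing genetic alterations in DNA damage repair.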

[4] = NCI Yeast Anticancer Drug Screen. Data for the cln2 rad14 strain (AID 165);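 note: 0% = growth equal to vehicle treated cultures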; conditions: S. cerevisiae cln2 rad14 strain, active compounds read high
Method in brief: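 Growth of compound-exposed yeast (cln2 rad14 genotype) measured and expressed as inhibition relative to vehicle.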

[5] = NCI Yeast Anticancer Drug Screen. Data for the bub3 strain (AID 167); conditions: S. cerevisiae bub3 mutant strain, active compounds read high
Method in brief: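 Whole-cell yeast assay. The mutant strain was incubated with compounds, and growth inhibition was determined by comparison with vehicle-treated cells.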

[6] = NCI Yeast Anticancer Drug Screen. Data for the mlh1 rad18 strain (AID 175); conditions: S. cerevisiae mlh1 rad18 strain growth inhibition, active compounds read high
Method in brief: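 In this whole-cell yeast screen, a strain with altered DNA damage repair is challenged with compound, and its growth is measured against matched vehicle-treated controls.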

[7] = at 5.0 µM (retest, dose inferred, filed as 0.5)
[8] = at 50.0 µM (retest, dose inferred, filed as 5.0)

SMILES	growth inhibition [1, 7]	growth inhibition [1, 8]	growth inhibition ([1]; at 50.0 µM)	growth inhibition [2, 7] [%]	growth inhibition [2, 8]	growth inhibition ([2]; at 50.0 µM)	growth inhibition [3, 7] [%]	growth inhibition [3, 8]	growth inhibition ([3]; at 50.0 µM)	growth inhibition [4, 7] [%]	growth inhibition [4, 8]	growth inhibition ([4]; at 50.0 µM)	growth inhibition [5, 7]	growth inhibition [5, 8]	growth inhibition ([5]; at 50.0 µM)	growth inhibition [6, 7]	growth inhibition [6, 8]	growth inhibition ([6]; at 50.0 µM)
Cc1cc[n+](C2CCC3(C)C(=CCC4C3CCC3(C)C(C(C)CCCC(C)C)CCC43)C2)cc1 (configuration not stated)	91% (active)	97% (active)	95.8% (active)	16	98% (active)	96% (active)	69	98% (active)	98% (active)	26	97% (active)	64.3%	75% (active)	97% (active)	96.2% (active)	71% (active)	97% (active)	97.7% (active)
CCn1c2ccc([N+](=O)[O-])cc2c2c([N+](=O)[O-])c(-n3cccc3)ccc21	24%	59%	86% (active)	2	10%	0.3%	5	28%	36.4%	-3	6%	8.9%	-3%	-4%	10.9%	3%	29%	21.2%
ClC1(Cl)c2ccccc2-c2ccccc21	-147%	-36%	7.55%	-51	-40%	-4.1%	-59	-49%	-7.05%	-55	-54%	43.4%	-67%	-55%	-21%	-115%	-79%	-2.85%
Cc1ccc2[nH]c3cc4ccncc4cc3c2c1	-127%	95% (active)	48.5%	30	95% (active)	98.6% (active)	-15	94% (active)	3.7%	35	96% (active)	96.7% (active)	47%	96% (active)	97.2% (active)	40%	95% (active)	49.9%
OCC(O)C(O)C(/C=N/Nc1ccccc1)=N/Nc1ccccc1 (configuration not stated)	11%	45%	44%	7	32%	13.7%	10	57%	47.4%	51	38%	13.4%	6%	-65%	-5.35%	2%	61%	60.4%
OCC(O)C(O)C(O)C(O)c1cnn(-c2ccccc2)n1 (configuration not stated)	3%	-4%	10.8%	-8	-24%	3.45%	3	-5%	15.2%	-4	-2%	14.2%	-3%	2%	-1.3%	-7%	-2%	18.9%
O=C(Nc1cccc2ccccc12)OCCCCCCl	-2%	97% (active)	97% (active)	-2	96% (active)	97% (active)	1	98% (active)	97.1% (active)	-6	95% (active)	95.5% (active)	-5%	93% (active)	97.2% (active)	-16%	93% (active)	97.4% (active)
C=C(CC)C[C@@H]1C[C@]2(C(=O)OC)c3[nH]c4ccccc4c3CCN2C1=O	-1%	94% (active)	52.5%	0	85% (active)	26.9%	8	98% (active)	58.4%	15	77% (active)	62.5%	2%	18%	48.5%	0%	96% (active)	82.5% (active)
COc1ccc(/C=C2\NC(=O)NC2=O)cc1	0%	7%	-1.65%	-4	5%	-6.8%	-1	3%	-0.65%	-4	-3%	24.1%	27%	22%	6.25%	-1%	5%	18.6%
